# Shown are actives, neighbours in structure and some others; about 4.2% of the full set was active somewhere.
# PrPC surface inh: inhibitors of human cell surface prion protein PrPC. actives 0.43% (n = 370,000). inhibition, % at 13.8 µM. TR-FRET read-out. P04156; in the data active = inhibition above about 24%; note: 0% = median of the test wells and 100% = reference compound wells
# FBA Mtb inh: Mtb fructose-bisphosphate aldolase inhibition; P9WQA3; purified M. tuberculosis FBA, fluorescence read-out; inhibition, % at 1 µM; actives 2.3% (n = 360,000); AID 588726; in the data active = inhibition above about 27%;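 note: 0% = vehicle and 100% = reference inhibitor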
# Target sequence (P9WQA3 whole entry, looked up): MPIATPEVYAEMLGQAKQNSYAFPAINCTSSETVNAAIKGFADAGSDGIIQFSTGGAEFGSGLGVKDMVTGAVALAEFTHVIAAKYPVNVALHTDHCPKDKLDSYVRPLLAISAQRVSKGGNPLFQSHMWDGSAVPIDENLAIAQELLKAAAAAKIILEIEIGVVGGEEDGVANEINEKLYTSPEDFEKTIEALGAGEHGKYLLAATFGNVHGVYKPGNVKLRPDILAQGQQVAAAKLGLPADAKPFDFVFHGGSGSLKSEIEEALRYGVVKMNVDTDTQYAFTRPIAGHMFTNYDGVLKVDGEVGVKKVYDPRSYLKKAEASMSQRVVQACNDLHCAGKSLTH
# RecA intein inh: blocks M. tuberculosis RecA intein splicing. inhibition, % (no concentration beside the values). actives 0.75% (n = 290,000). P9WHJ3. cell-free RecA intein splicing, fluorescence. AID 2221; in the data active = inhibition above about 30%;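 note: 0% = vehicle wells and 100% = reference inhibitor control wells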
# GDH-TPI inh: inhibits GDH-TPI coupling enzymes, artifact for Mtb FBA screen. GDH-TPI coupled enzyme counterscreen, NADH absorbance. inhibition, % at 4.8 µM. actives 1.2% (n = 360,000). AID 588335; in the data active = inhibition above about 30%;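 note: 0% = DMSO wells and 100% = wells lacking the enzyme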
# BJeLR lethal: BJeLR cell viability loss | BJeLR (HRASV12) viability, CellTiter-Glo ATP luminescence, 48 h | inhibition, % (test concentration not listed) | actives 0.17% (n = 300,000) | AID 1554; in the data active = inhibition above about 50%
# An asterisk follows results filed as active; . = no result given; + = active, no number.
SMILES,PrPC surface inh,FBA Mtb inh,RecA intein inh,GDH-TPI inh,BJeLR lethal
c1ccc(Cn2ccc3ccc(-c4ccc5ccn(Cc6ccc7ccccc7c6)c5c4)cc32)cc1,2,.,.,.,.
Cn1c(C(=O)N2CCN(C(=O)c3ccco3)CC2)cc2c(=O)n3ccccc3nc21,-4,+,-452,19,-14
COc1cccc(C=NNC(=O)CSc2nc3ccccc3[nH]2)c1O,4,.,.,.,.
CCN(CC)C(=O)CSc1n[nH]c(=O)n1CCc1ccccc1,6,148*,-2,-3,5
CN1[C@H](Cc2ccccc2)COc2cccc(N3CCCC3)c2S1(=O)=O,-1,.,.,.,.
O=C(CCCN1C(=O)/C(=C/c2cccc(Br)c2)SC1=S)NCCCN1CCOCC1,6,-5,4,14,77*
Cc1ccc(S(=O)(=O)Nc2cccc(-c3cn4ccsc4n3)c2)cc1,15,-1,5,0,4
CCC[C@H]1[C@@H](OC(=O)NCc2ccc(C)o2)CC[C@@]23CCCN2C(=O)CCC[C@@H]13,3,.,.,.,.
COc1ccc(-c2nc(C#N)c(NCCCN3CCOCC3)o2)cc1,1,149*,0,11,-3
C[C@H]1[C@@H](NC(=O)c2ccc(Cl)cc2)CC[C@@]23CCCN2C(=O)CCC[C@@H]13,-6,.,.,.,.
CC(C)CCNC(=O)c1c(N)n(CC2CCCO2)c2nc3ccccc3nc12 (centres undefined),-3,19,-77,12,7
O=C(CCc1nc(-c2ccccc2F)no1)NCCc1ccccc1F,-6,.,.,.,.
CN(C)NC1=CC(=[N+]2CCCC2)CC(C)(C)C1,-10,1,-1,7,2
COc1cc(-c2ccc3oc(-c4cccc(C)c4)c(C#CC4(O)CCCCC4)c3c2)cc(OC)c1OC,-5,117*,.,35*,.
CCCC(=O)OC12CCCN(C1)/C(=C/c1cccc(Cl)c1)C2 (centres undefined),-5,.,.,.,.
COc1ccccc1CN1C(=O)c2cccc3cccc(c23)C1=O,2,6,0,3,11
CC(=O)Oc1ccc2cc(-c3ccccc3)c(=O)oc2c1,-5,158*,-145,6,0
Cc1ccccc1NC(=O)CSc1nc(COc2ccccc2)nc2ccccc12,3,-1,.,9,-7
Cc1ccc(NC(=O)CN2C(=O)N/C(=C/c3ccc(C)s3)C2=O)cc1,-3,-1,-10,32*,20
S=C(NCc1ccc(Cl)cc1)OC1CCC12CCC(c1ccccc1)CC2 (centres undefined),1,.,.,.,.
O=C(O)/C=C\C(=O)Nc1ccc(Oc2ccc(Br)cc2)cc1,5,1,32*,1,5
CC1(C)Cc2c(c(=S)nc(-c3ccccc3)n2CCOCCO)CO1,1,2,1,-7,4
COC(=O)CCCC1=CC2=C(c3ccccc3)C(=O)C(C)(OC(=O)C3CCCC3)C(=O)C2=CN1CCCCO (centres undefined),-5,2,39*,-7,10
CCOc1ccc(/C=N/NC(=O)c2ccc3nc[nH]c3c2)cc1OC,9,4,.,42*,.
CC(=O)N=c1sc2ccccc2n1C,2,-1,1,4,3
SMILES,PrPC surface inh,FBA Mtb inh,RecA intein inh,GDH-TPI inh,BJeLR lethal
C=C(C)/C=C1/C(Cc2ccccc2)N(CC2CC2)C(=N)N1C(=O)OCc1ccccc1 (centres undefined),1,.,.,.,.
Cc1noc(/C=C/N(C)C)c1S(=O)(=O)N1CCCC(C(=O)NCc2ccc(Cl)cc2)C1 (centres undefined),-8,-3,.,56*,.
COc1cccc(N2C(N)=NC(N)=NC2(C)C)c1,-5,0,1,-1,79*
CCOc1cc2oc(=O)c3c(c2cc1Cl)CCC3,-4,4,1,5,1
C=CCN1[C@@H](C)COc2cc(F)ccc2S1(=O)=O,-4,.,.,.,.
O=C(N/N=C/c1sc(=O)[nH]c1-[n+]1ccccc1)c1ccccc1[O-],-19,-5,0,55*,-1
Cc1c(CC(=O)N2CCN(C(=O)C3COc4ccccc4O3)CC2)c(=O)oc2c(C)c(O)ccc12 (centres undefined),7,+,-149,23,6
CN(C)/C=N/c1sc2c(c1C#N)CC(C)(C)NC2(C)C,-7,0,-1,36*,12
Cc1ccc(/C=C(\C#N)C(=O)NC(C)c2ccccc2)o1 (centres undefined),-1,1,2,33*,1
CCOc1ccc(Nc2nc3ccccc3n3cnnc23)cc1,-5,-1,3,32*,6
CCOP(=O)(OCC)c1nc(/C=C/c2ccccc2)oc1NCc1ccc(OC)cc1,7,+,-14,18,-8

# Assay outcomes as filed in PubChem BioAssay.
